Fam108B counter: blocks mouse Fam108B hydrolase in RBBP9 counter-screen | recombinant Fam108B, FP-Rh probe fluorescence polarization | AID 1947 | 300,000 compounds, 0.33% hits | inhibition, % at 9.51 µM;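 active = inhibition above the screen mean inhibition plus 3 SD, computed separately per campaign, cut at about 18% in these data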;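 also: inhibitors lower polarization as less probe binds the enzyme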
LYPLA1 inh: blocks human lysophospholipase 1, a PME1 counter-screen; O75608; recombinant LYPLA1, FP-Rh probe fluorescence polarization; inhibition, % at 5.9 µM; 320,000 compounds, 0.16% hits; AID 2174;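 active = inhibition above the mean of all tested compounds plus 3 SD, set per campaign, cut at about 14% in these data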;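 also: inhibitors block serine hydrolase probe labeling of LYPLA1 so polarization falls; 0% = enzyme with DMSO and 100% = wells lacking LYPLA1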
Target sequence (O75608 whole entry, looked up): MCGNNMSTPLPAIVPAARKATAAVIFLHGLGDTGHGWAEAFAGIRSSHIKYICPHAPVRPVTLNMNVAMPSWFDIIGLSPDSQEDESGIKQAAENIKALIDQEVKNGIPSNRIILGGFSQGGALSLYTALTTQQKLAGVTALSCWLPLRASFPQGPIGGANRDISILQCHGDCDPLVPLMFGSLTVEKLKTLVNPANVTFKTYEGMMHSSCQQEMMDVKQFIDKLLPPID
PP1 inh: counter-screen for PP5 inhibitors: inhibitors of human PP1-alpha; inhibition, % at 6.7 µM; 320,000 compounds, 0.9% hits; purified PP1alpha, OMFP fluorescence; AID 2235;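 active = inhibition above the mean inhibition of all tested compounds plus 3 SD, computed separately for each screening campaign, cut at about 15% in these data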
Target sequence (P62136 whole entry, looked up): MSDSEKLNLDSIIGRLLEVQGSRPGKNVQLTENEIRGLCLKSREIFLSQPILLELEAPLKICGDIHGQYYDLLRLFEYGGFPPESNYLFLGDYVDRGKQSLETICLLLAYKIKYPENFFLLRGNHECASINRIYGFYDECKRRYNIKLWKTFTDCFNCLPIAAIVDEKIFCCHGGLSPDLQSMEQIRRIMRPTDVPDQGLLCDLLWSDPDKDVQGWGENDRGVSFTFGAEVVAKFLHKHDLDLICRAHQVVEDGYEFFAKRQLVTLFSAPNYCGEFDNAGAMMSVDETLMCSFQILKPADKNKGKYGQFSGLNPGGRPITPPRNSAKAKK
PP5 primary: blocks human protein phosphatase 5 activity; purified PP5c, OMFP substrate fluorescence; inhibition, % at 6.7 µM; 320,000 compounds, 0.18% hits; AID 1987;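 active = inhibition above the campaign's mean inhibition across all tested compounds plus 3 SD, cut at about 9.5% in these data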;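 also: 0% = DMSO only and 100% = 100 µM cantharidin control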
LYPLA2 counter: LYPLA2 (human) inhibition in PME1 counter-screen; recombinant LYPLA2, FP-Rh probe fluorescence polarization; AID 2177; inhibition, % at 5.9 µM; O95372; 320,000 compounds, 0.38% hits;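 active = inhibition above the screen-wide mean plus 3 SD, limit set per campaign, cut at about 26% in these data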;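 also: 0% = LYPLA2 with DMSO and 100% = wells lacking LYPLA2 enzyme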
Target sequence (O95372 whole entry, looked up): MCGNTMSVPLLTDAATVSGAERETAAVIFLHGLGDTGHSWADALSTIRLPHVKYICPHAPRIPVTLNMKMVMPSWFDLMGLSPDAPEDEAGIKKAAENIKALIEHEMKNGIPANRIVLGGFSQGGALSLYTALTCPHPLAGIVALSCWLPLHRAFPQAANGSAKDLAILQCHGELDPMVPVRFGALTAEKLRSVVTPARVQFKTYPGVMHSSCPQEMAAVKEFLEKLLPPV
PME-1 primary: PME-1 (human) inhibition | Q9Y570 | recombinant PME-1, FP-Rh probe fluorescence polarization | inhibition, % at 5.9 µM | 320,000 compounds, 0.53% hits | AID 2130;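 active = inhibition above the campaign mean of all compounds plus 3 SD, cut at about 26% in these data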;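 also: competitive labeling of PME-1 active site by serine hydrolase directed probe; 0% = PME-1 with DMSO and 100% = wells lacking PME-1 enzyme; inhibitors block probe labeling so polarization falls and inhibition rises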
Fam108b confirm: Fam108b (mouse) hydrolase inhibition, confirmation assay | recombinant Fam108b, FP-Rh probe fluorescence polarization | inhibition, % at 9.51 µM | 930 compounds, 44% hits | shares compounds with Fam108B counter;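 active = inhibition above a limit from the primary screen, the mean over all compounds plus 3 SD, cut at about 19% in these data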;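 also: 0% = median of active Fam108b wells and 100% = catalytically dead S170A mutant; inhibitors free the probe so polarization falls as inhibition rises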
Fam108b inh: mouse ABHD17B inhibition; shares compounds with Fam108B counter; recombinant Fam108b, gel-based ABPP, fluorophosphonate probe; inhibition, % at 20 µM; 260 compounds, 44% hits; in the data active = inhibition above about 40%
PP5 conf: confirmation of human PP5 phosphatase inhibitors; AID 2331; inhibition, % at 6.7 µM; 460 compounds, 22% hits; Purified PP5, fluorogenic phosphatase substrate, fluorescence; shares compounds with PP5 primary; in the data active = inhibition above about 9.5%
PP1 inh counter: counter-screen for PP5 inhibitors: human PP1 phosphatase inhibition; shares compounds with PP5 primary; PP1 enzyme, fluorescent phosphatase substrate; inhibition, % at 6.7 µM; 460 compounds, 4% hits; in the data active = inhibition above about 16%
LYPLA1 confirm: counter-screen for PME1 inhibitors: confirmation of human LYPLA1 inhibitors; shares compounds with LYPLA1 inh; recombinant LYPLA1, FP-Rh probe fluorescence polarization; inhibition, % at 5.9 µM; 480 compounds, 69% hits; AID 2233;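 active = mean inhibition across replicates above the hit cutoff set in the primary screen, cut at about 15% in these data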;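 also: loss of FP-Rh probe labeling of LYPLA1 seen as lower polarization; 0% = LYPLA1 with DMSO and 100% = wells lacking LYPLA1 enzyme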
LYPLA2 confirm: counter-screen for PME1 inhibitors: confirmation of human LYPLA2 inhibitors; shares compounds with LYPLA2 counter; recombinant LYPLA2, FP-Rh probe fluorescence polarization; inhibition, % at 5.9 µM; 1,100 compounds, 72% hits;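 active = mean inhibition across replicates above the hit cutoff set in the primary screen, cut at about 26% in these data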;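 also: blocked labeling of the enzyme by serine hydrolase FP-Rh probe lowers polarization; 0% = enzyme with DMSO and 100% = wells lacking LYPLA2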
PP1 inh confirm: human PP1 phosphatase inhibition, confirmation | shares compounds with PP1 inh | purified PP1alpha, OMFP substrate fluorescence | inhibition, % at 6.7 µM | 1,900 compounds, 52% hits | AID 2358;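 active = mean PP1 inhibition above a set limit taken from the earlier primary screen, cut at about 15% in these data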
PP5 inh counter: PP5 phosphatase inhibition, counter-screen for PP1 inhibitors; shares compounds with PP1 inh; purified PP5c, OMFP fluorescence; inhibition, % at 6.7 µM; 1,900 compounds, 4% hits;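 active = mean PP5 inhibition over triplicate wells above about 9.5% taken from the earlier PP1 screen, limit read from the data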
Numbers without * were called inactive; . = no result given; ! = not active in a repeat. This is a sample that favours compounds with a hit; in the whole collection about 1.8% have one here.

SMILES	Fam108B counter	LYPLA1 inh	PP1 inh	PP5 primary	LYPLA2 counter	PME-1 primary	LYPLA1 confirm	LYPLA2 confirm	others
O=C1CN=C(c2ccccc2)c2ccccc2N1Cc1ccc(C(F)(F)F)cc1	6.3	0.8	-0.8	12.8*	1.7	1.4	.	.	PP5 conf=-0.8;PP1 inh counter=0.4
CCOc1ccc(N2C(=O)NC(=O)/C(=C/c3cnc(SC)nc3)C2=O)cc1	2.5	0.3	3.2	1.9	-3.1	-1.9	.	.
O=C(COc1ccccc1)N1CCN(C/C=C/c2ccccc2)CC1	-3.2	-2.4	3.1	-1.3	6.1	0.9	.	.
CCOC(=O)c1ccc(NC(=O)C2C3C=CC(O3)C2C(=O)O)cc1 (configuration not stated)	1.3	4.4	8.2	27.9*	-0.1	0.8	.	.	PP5 conf=-2.8;PP1 inh counter=2.5
CN(C)[C@@H]1C(=O)C(C(N)=O)=C(O)[C@@]2(O)C(=O)C3=C(O)c4c(O)cccc4[C@@](C)(O)C3[C@H](O)C12 (some centres not stated)	32.0*!	-7.7	19.6*	0.8	-6.4	-7.6	.	.	Fam108b confirm=34.3*;PP1 inh confirm=13.8;PP5 inh counter=11.9*!
O=[N+]([O-])c1ccc(NCc2ccccc2)c2nonc12	20.9*	53.4*	-29.1	-22.0	64.0*	56.2*	36.0*	50.0*	Fam108b confirm=38.4*;Fam108b inh=0.0
O=C(COc1ccc(Br)cc1)N1CCN(Cc2ccc3c(c2)OCO3)CC1	-0.6	6.1	-0.9	-0.6	32.2*	0.6	.	24.6
Nc1ccc2ccc3cccc[n+]3c2c1	5.1	3.1	-0.3	-3.5	7.6	3.6	.	.
Cc1ccccc1NC(=O)Cc1nc(COC(=O)Cc2ccccc2)cs1	.	39.6*	0.8	-5.7	47.2*	18.0	-1.8	-4.1
CCN(CC)C(=O)c1ccc2c(c1)C1C(Cl)C(Sc3ccccc3[N+](=O)[O-])CC1C(C(=O)O)N2 (configuration not stated)	46.6*	-0.1	19.4*	1.1	2.2	13.6	.	.	Fam108b confirm=7.2;PP1 inh confirm=1.8;PP5 inh counter=2.3
CCOC(=O)c1ccc(-[n+]2c(-c3ccccc3)cc(-c3ccccc3)cc2-c2ccccc2)cc1	0.2	0.7	7.0	1.1	3.0	5.2	.	.
OCC[n+]1c2ccccc2nc2ccc(N3CCOCC3)cc21	-2.0	1.3	-0.3	2.2	-5.8	-6.3	.	.
O=[N+]([O-])c1ccc(N2CCCCCC2)c2nonc12	-6.9	16.0*	3.3	-10.8	-21.4	-22.8	24.1*	.
CCOC(=O)CC1=C(C(=O)OCC)C2(C(=O)N1CC(=O)OC)C(C#N)=C(N)Oc1ccccc12 (configuration not stated)	-1.5	1.7	-0.8	0.8	5.8	-8.4	.	.
CCN(CC)C(=O)c1ccc(NC(=O)c2cccc(S(=O)(=O)N3CCN(Cc4ccccc4)CC3)c2)cc1	-1.3	-5.8	-3.9	1.4	-2.5	-3.3	.	.
Cc1nc2ccccc2c(=O)n1-c1cc([N+](=O)[O-])cc([N+](=O)[O-])c1	2.2	-3.7	-9.3	-3.1	-4.9	-5.1	.	.
Cc1ccccc1N1C(=O)/C(=C/c2ccco2)C(=O)NC1=S	77.1*	-14.7	69.1*	3.9	46.6*	16.8	.	31.8*	Fam108b confirm=67.7*;Fam108b inh=70.0*;PP1 inh confirm=35.2*;PP5 inh counter=1.9
O=C(COc1ccc2ccccc2c1)N1CCN(CC2CC3C=CC2C3)CC1 (configuration not stated)	0.6	19.8*	0.9	6.9	26.0*	1.1	33.5*	25.0
O=c1cc(C(F)(F)F)c2cc3c4c(c2o1)CCCN4CCC3	11.9	18.0*	-17.7	-6.9	17.1	16.4	9.1	.
Cn1ncnc2c(=O)n(C)c(=O)nc1-2	78.4*	76.9*	38.4*	13.0*	95.6*	43.7*	88.4*	95.5*
Cc1cc(C(=O)OCC(=O)Nc2ccc(F)cc2F)c(C)n1C1CC1	.	0.9	2.5	1.3	-9.2	3.1	.	.
COC(=O)C1=C(c2cc3ccccc3o2)C[C@@H]2CC[C@H]1N2C(=O)NCc1ccco1	1.9	-2.5	1.4	2.3	1.4	-3.9	.	.
O=C(COC(=O)Cc1ccccc1)Nc1cccnc1Cl	0.6	1.6	4.7	0.5	-2.0	5.3	.	.
Cc1nn(Cc2ccccc2)c(Cl)c1C(=O)OC(C)C(=O)Nc1ccc(F)cc1Cl (configuration not stated)	1.8	-0.5	2.7	2.4	2.2	0.6	.	.
CCOc1ccc(CC2(CCc3ccncc3)C(=O)NC(=O)NC2=O)cc1	0.9	0.4	-0.4	-0.8	-0.9	-1.1	.	.
SMILES	Fam108B counter	LYPLA1 inh	PP1 inh	PP5 primary	LYPLA2 counter	PME-1 primary	LYPLA1 confirm	LYPLA2 confirm	others
C[n+]1c(-c2ccccc2)c2cc(N)ccc2c2ccc(N)cc21	104.3*	89.1*	8.1	1.9	115.7*	115.8*	67.9*	75.5*	Fam108b confirm=70.4*;Fam108b inh=40.0*
Cc1cc2c(C(F)(F)F)cc(=O)oc2c2c1NCCC2	2.3	-0.5	0.7	1.4	-5.8	-1.0	.	.
Cc1[nH]n(-c2ccccc2)c(=O)c1C(c1ccc([N+](=O)[O-])cc1)c1c(C)[nH]n(-c2ccccc2)c1=O	7.4	-1.9	-1.0	9.9*	5.0	3.6	.	.	PP5 conf=16.1*;PP1 inh counter=9.5
OCCCCO	.	1.6	-1.4	1.4	5.1	0.4	.	.
O=C(COc1ccc(Cl)cc1)N1CCN(C/C=C/c2ccccc2)CC1	1.0	25.8*	1.6	0.1	69.7*	1.2	23.7*	76.9*
C/C=C(\C)C(=O)OC1C(C)=C2C(C1OC(=O)CCCCC)C(C)(OC(C)=O)CC(OC(=O)CCC)C1(O)C2OC(=O)C1(C)O (configuration not stated)	-8.8	-1.4	6.1	11.4*	5.2	-3.9	.	.	PP5 conf=11.4*;PP1 inh counter=11.3
Cc1cc(C)nc(/N=C(\N)c2c(O)[nH]c(=O)[nH]c2=O)n1	0.2	1.0	9.7	1.0	5.7	0.4	.	.

High-throughput results: PubChem BioAssay, The Scripps Research Institute Molecular Screening Center
